Screening data from PubChem BioAssay.
T cruzi growth-1: T. cruzi intracellular proliferation inhibitors, primary screen, cell-based, beta-gal Tulahuen parasites, NIH3T3 host, luminescence; T. cruzi beta-gal in NIH3T3, GalScreen luminescence, 90 h; inhibition, % at 8.34 µM; 77,000 compounds, 5.9% hits; AID 624255, 2012;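 active = mean inhibition above about 93%, with at least 55% of replicates each passing it, limit read from the data, passing the limit was not always enough; inconclusive = only one of those two conditions holds; inactive = neither condition holds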
Pf Dd2 growth: P. falciparum Dd2 growth inhibitors, primary screen, SYBR Green fluorescence, single dose replicates; activity change, % at 10 µM; 94,000 compounds, 2.3% hits; AID 1159554, 2015; 72 h; stronger effect = lower value; in the data active = activity change below about -80%; inconclusive = no clear call, values can overlap the other calls
C diff growth: C. difficile growth inhibitors, primary screen, HTS. Clostridium difficile clinical isolate growth, OD600, 24 h; stronger effect = lower value. growth activity, negative = inhibition, % at 16 µg/mL (by protocol). 86,000 compounds, 0.25% hits. AID 1259249, 2017;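 active = mean growth activity at or below -80% and every replicate also at or below -80%; inconclusive = mean at or below -80% but some replicate above -80%; inactive = mean growth activity above -80%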;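 also: 0% = DMSO wells and -100% = levofloxacin 16 µg/mL wells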
T cruzi growth-2: T. cruzi intracellular proliferation inhibitors, confirmation, cell-based, NIH3T3 host, beta-gal parasite, luminescence, cherry-pick. shares compounds with T cruzi growth-1. T. cruzi beta-gal in NIH3T3, GalScreen luminescence, 90 h. inhibition, % at 8.35 µM. 5,600 compounds, 72% hits;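 active = mean replicate inhibition above about 95% and at least 55% of replicates individually reaching it, limit read from the data; inconclusive = only one of the two criteria is met; inactive = neither criterion is met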
T cruzi growth-3: inhibitors of intracellular T. cruzi replication, confirmation, NIH3T3 host cells, beta-gal parasites, cherry-pick, set 2. shares compounds with T cruzi growth-1. 5,600 compounds, 21% hits. inhibition, % at 2.09 µM. T. cruzi beta-gal in NIH3T3, GalScreen luminescence, 90 h. AID 651740, 2012;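 active = mean inhibition above about 95%, with at least 55% of replicates also reaching it, limit read from the data; inconclusive = meets just one of the two conditions; inactive = meets neither condition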;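 also: plate controls were neutral control median for no effect and positive control median for full effect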
3T3 cytotox: cytotoxicity in mouse NIH/3T3 fibroblasts, confirmation, cytotoxicity control for T. cruzi proliferation inhibitor project, cell-based, cherry-pick, single point; shares compounds with T cruzi growth-1; NIH/3T3 viability, CellTiter-Glo ATP luminescence, 90 h; cytotoxicity (signal decrease), % at 8.35 µM; 5,600 compounds, 14% hits; AID 651742, 2012;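 active = mean signal decrease across replicates above about 35% based on untreated-well scatter, with enough replicates individually passing, limit read from the data; inconclusive = no rule stated though some were filed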;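 also: 0% = median of neutral control wells and 100% = median of positive control wells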
3T3 cytotox 2: NIH/3T3 fibroblast cytotoxicity, confirmation, cytotoxicity control, cell-based, cherry-pick, single point, set 2; shares compounds with T cruzi growth-1; NIH/3T3 viability, CellTiter-Glo ATP luminescence, 90 h; inhibition, % at 24.9 µM; 5,600 compounds, 56% hits; AID 651744, 2012;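 active = mean loss of cell viability signal at or above a set limit, and enough replicates individually reaching it; inconclusive = meets only the mean limit or only the replicate share; inactive = meets neither condition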;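 also: 0% = median of neutral control wells and 100% = median of positive control wells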
Active calls of the source: *; ? = inconclusive; . = not tested or not shown. A selection: hits, their analogues and other compounds. The true share with any hit is near 6.8%.

SMILES	T cruzi growth-1	Pf Dd2 growth	C diff growth	T cruzi growth-2	T cruzi growth-3	3T3 cytotox	3T3 cytotox 2
C[C@@H]1CCCCO[C@@H](CN(C)Cc2ccc(C(F)(F)F)cc2)[C@H](C)CN([C@@H](C)CO)C(=O)c2cc(NC(=O)Nc3ccc(F)cc3)ccc2O1	93.8	-53.6	.	.	.	.	.
Cc1ccc(S(=O)(=O)N(C)C[C@H]2OCCCC[C@H](C)Oc3ccc(NS(=O)(=O)c4ccc(F)cc4)cc3C(=O)N([C@@H](C)CO)C[C@@H]2C)cc1	114.6*	-70.9	1.4	104.4*	83.8	-21.9	-23.0
CC(C)C#Cc1ccc2c(c1)O[C@H](CN(C)C(=O)c1ccccc1)[C@@H](C)CN([C@H](C)CO)S2(=O)=O	115.2*	-64.8	-2.3	104.7*	60.7	-0.1	30.4*
O=C(Nc1ccccc1F)N1CCCCN2[C@H](C1)[C@H](c1ccc(-c3cccnc3)cc1)[C@@H]2CO	104.3*	20.1	-12.6	?	-6.9	-11.4	-12.2
CC(=O)N(C)C[C@H]1Oc2cc(C#CCC3CCCC3)ccc2S(=O)(=O)N([C@H](C)CO)C[C@H]1C	33.8	-25.2	8.0	.	.	.	.
O=C(C[C@@H]1CC[C@@H](NC(=O)c2ccccc2)[C@@H](CO)O1)NCc1ccc(Oc2ccccc2)cc1	-75.0	-3.4	-5.3	.	.	.	.
COc1cccc(NC(=O)N2C[C@H](O)COC[C@H]3O[C@@H](CC(=O)NC4Cc5ccccc5C4)CC[C@@H]32)c1	109.3*	12.9	-4.1	-6.6	-42.3	-16.1	-4.2
O=C(Nc1ccc(F)cc1)N1CCCCN2[C@@H](CO)[C@@H](c3ccc(-c4ccncc4)cc3)[C@@H]2C1	71.9	-16.9	15.4	.	.	.	.
C[C@@H]1CN([C@@H](C)CO)C(=O)c2cc(NC(=O)Nc3ccc(C(F)(F)F)cc3)ccc2O[C@@H](C)CCCCO[C@H]1CN(C)Cc1ccc(C(F)(F)F)cc1	?	-68.0	3.4	-41.4	-40.5	6.0	-10.9
O=C(Nc1ccc2c(c1)[C@H]1C[C@H](CC(=O)N3CCOCC3)O[C@@H](CO)[C@H]1O2)NC1CCCCC1	16.6	8.9	.	.	.	.	.
C[C@@H]1CN([C@@H](C)CO)C(=O)c2cc(C#Cc3ccccc3F)cnc2O[C@@H]1CN(C)S(=O)(=O)c1ccccc1	114.0*	-31.4	0.5	98.8*	69.8	30.7	49.8*
COc1ccc(S(=O)(=O)N(C)C[C@H]2OCCCC[C@@H](C)Oc3ccc(NS(=O)(=O)c4cccs4)cc3C(=O)N([C@H](C)CO)C[C@H]2C)cc1	109.9*	-71.6	-13.4	113.0*	29.0	0.9	-20.4
CS(=O)(=O)N1[C@@H](C#N)[C@@H](c2ccccc2-c2ccc(F)cc2)[C@@H]1CO	.	-17.7	23.5	.	.	.	.
C[C@@H](O)C#Cc1ccc([C@H]2[C@@H](CO)N3CCCCN(C(=O)c4ccc(F)cc4)C[C@H]23)cc1	98.9*	-30.1	-9.2	102.1*	14.7	-0.7	-11.6
CC(C)CC#Cc1ccc2c(c1)O[C@H](CN(C)Cc1ccccn1)[C@@H](C)CN([C@@H](C)CO)S2(=O)=O	131.9*	-74.3	17.5	96.8*	113.5*	20.3	104.7*
C[C@@H]1CN([C@H](C)CO)C(=O)c2cc(C#C[C@@H](C)O)cnc2O[C@@H]1CN(C)C(=O)Nc1ccc(F)cc1	17.4	26.1	-4.2	.	.	.	.
C[C@@H]1CN([C@@H](C)CO)S(=O)(=O)c2ccc(/C=C/c3ccccc3)cc2O[C@H]1CN(C)C(=O)Nc1cccc(F)c1	127.4*	-50.3	6.7	95.5*	97.2*	49.2*	80.2*
C[C@@H]1CN([C@H](C)CO)S(=O)(=O)c2ccc(C#CCN(C)C)cc2O[C@H]1CN(C)Cc1ccncc1	101.2*	-36.2	1.5	107.4*	105.1*	45.4*	57.8*
Cc1noc(C)c1S(=O)(=O)Nc1ccc2c(c1)C(=O)N([C@@H](C)CO)C[C@@H](C)[C@H](CN(C)S(C)(=O)=O)O2	-24.5	25.2	1.5	.	.	.	.
CCN1[C@@H]2Cn3c(ccc(-c4ccccc4)c3=O)[C@H]1[C@@H](C(=O)NCc1ccccc1)[C@@H]2CO	53.1	8.4	-3.1	.	.	.	.
CNC[C@@H]1Oc2ccc(NC(=O)C3CC3)cc2C(=O)N([C@H](C)CO)C[C@@H]1C	-15.7	20.7	-9.8	.	.	.	.
O=C(c1ccccn1)N1CC[C@@H]2[C@H](CO)Nc3ccc(C#Cc4ccccc4)cc3[C@@H]21	84.4	2.1	-14.9	.	.	.	.
O=C(Nc1ccc2c(c1)[C@@H]1C[C@@H](CC(=O)N3CCc4ccccc4C3)O[C@H](CO)[C@@H]1O2)C1CCOCC1	-9.6	10.8	-2.1	.	.	.	.
COc1cccc(S(=O)(=O)Nc2ccc3c(c2)OC[C@@H](C)N(Cc2ccccc2F)C[C@H](C)[C@H](OC)CN(C)C3=O)c1	61.9	-38.4	.	.	.	.	.
COc1ccc(C[C@@H]2CCn3cc(nn3)COC[C@@H](c3ccccc3)NC2=O)cc1	.	.	-4.1	.	.	.	.
C[C@H](CO)N1C[C@H](C)[C@H](CN(C)CC2CC2)Oc2c(NC(=O)Nc3ccccc3)cccc2C1=O	.	7.9	0.9	.	.	.	.
C[C@@H]1CCCCO[C@H](CN(C)Cc2ccc(C(=O)O)cc2)[C@H](C)CN([C@H](C)CO)C(=O)c2cc(NC(=O)Nc3ccc(C(F)(F)F)cc3)ccc2O1	45.4	-45.6	-4.1	.	.	.	.
O=C(Cc1ccccn1)N1CC(=O)N2[C@@H](CO)[C@@H](c3ccc(C#CC4CCCC4)cc3)[C@@H]2C1	.	-8.5	0.4	.	.	.	.
Cn1cnc(S(=O)(=O)N2CC[C@@H]3[C@H](CO)Nc4ccc(-c5ccccc5)cc4[C@@H]32)c1	101.1*	-29.7	-19.8	101.5*	48.1	10.3	-1.0
C[C@@H]1CN([C@H](C)CO)C(=O)c2cc(NC(=O)CCCCCC(=O)Nc3ccccc3N)ccc2O[C@@H]1CN(C)C	.	36.7	-0.8	.	.	.	.
